Experimental findings from PubChem BioAssay are described below.

Unmarked numbers belong to inactive results. Calls of active or inactive are those of the source. Cut-off read from the data, not from the text of the source, unless noted: active = inhibition above about 42%; inactive = the rest.

A short description of test [1]: StAR promoter reporter inhibitors, counter-screen for LRH-1 inverse agonist project, cell-based, luminescence, high throughput (AID 651611; in the data active = inhibition above about 28%). Particulars: StAR promoter luciferase reporter counterscreen, at 3.6 µM, stronger effect = higher value.
Test [2] addresses Nuclear receptor subfamily 5 group A member 2 (Homo sapiens) (UniProt O00482). The experiment in a line: NR5A2 activity suppression in reporter cells – cell-based, luminescence, confirmation (AID 651613).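 Note: HEK293T cells co-transfected with LRH-1 and StAR promoter luciferase reporter; 0% = vehicle wells and 100% = parental cells lacking receptor.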 The following applies: cell-based LRH-1 luciferase reporter, inverse agonism; at 3.6 µM; stronger effect = higher value. In general terms: In a reporter assay the amount or activity of a reporter protein is the signal.

In test [3] the target is Steroidogenic factor 1 (Homo sapiens) (UniProt Q13285). The experiment in a line: inverse agonism at SF1 nuclear receptor – cell-based, luminescence, high throughput, counter-screen for LRH-1 inverse agonist project (AID 651614; in the data active = inhibition above about 44%;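 note: cells cotransfected with StAR promoter reporter and SF1 expression vector; 0% = vehicle on cells with receptor and 100% = vehicle on cells lacking receptor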). The following applies: cell-based SF1 luciferase reporter, at 3.6 µM, stronger effect = higher value. (A counterscreen serves to expose hits that act by an unwanted route or on another target.)

Test [4] is described as follows: compounds suppressing VP16-driven luciferase signal – cell-based, luminescence, high throughput, counter-screen for LRH-1 inverse agonist project (AID 651615; in the data active = inhibition above about 33%). Particulars: Gal4-VP16 luciferase reporter cells, at 3.6 µM, stronger effect = higher value.

A word on the inhibition: it is the change of the read-out against control, counted positive when it falls.

Nuclear receptor subfamily 5 group A member 2 (Homo sapiens), sequence (O00482 whole entry, looked up): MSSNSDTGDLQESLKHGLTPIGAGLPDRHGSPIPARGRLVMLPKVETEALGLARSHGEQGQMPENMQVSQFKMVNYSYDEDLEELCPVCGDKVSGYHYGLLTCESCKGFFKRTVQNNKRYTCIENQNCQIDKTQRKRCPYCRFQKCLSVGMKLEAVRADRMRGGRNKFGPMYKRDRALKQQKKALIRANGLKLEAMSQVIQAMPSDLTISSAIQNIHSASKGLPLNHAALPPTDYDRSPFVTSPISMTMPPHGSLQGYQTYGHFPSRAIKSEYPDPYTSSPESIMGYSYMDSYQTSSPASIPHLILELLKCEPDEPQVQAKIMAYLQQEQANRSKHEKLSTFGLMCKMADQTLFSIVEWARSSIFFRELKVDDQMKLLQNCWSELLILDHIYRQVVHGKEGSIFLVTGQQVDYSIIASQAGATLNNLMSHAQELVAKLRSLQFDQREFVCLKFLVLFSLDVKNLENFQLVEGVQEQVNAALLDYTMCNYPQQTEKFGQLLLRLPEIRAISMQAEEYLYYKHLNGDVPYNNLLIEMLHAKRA
Steroidogenic factor 1 (Homo sapiens), sequence (Q13285 whole entry, looked up): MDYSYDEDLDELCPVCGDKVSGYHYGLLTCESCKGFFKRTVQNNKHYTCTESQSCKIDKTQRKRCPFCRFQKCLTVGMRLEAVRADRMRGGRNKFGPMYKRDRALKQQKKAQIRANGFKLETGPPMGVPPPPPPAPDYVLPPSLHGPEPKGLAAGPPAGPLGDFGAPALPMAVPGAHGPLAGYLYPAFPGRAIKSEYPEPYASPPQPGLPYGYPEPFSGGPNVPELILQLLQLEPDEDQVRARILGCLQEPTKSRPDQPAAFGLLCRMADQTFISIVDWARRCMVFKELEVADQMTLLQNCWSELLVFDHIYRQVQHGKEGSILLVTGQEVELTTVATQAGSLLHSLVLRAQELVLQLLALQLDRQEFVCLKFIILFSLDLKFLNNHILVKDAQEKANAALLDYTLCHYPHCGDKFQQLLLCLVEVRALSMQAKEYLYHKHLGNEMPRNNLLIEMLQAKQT

Regarding `c1csc(CCNc2ncnc3sc4c(c23)CCC4)c1`, the inhibition in test [1] was 10.5%; in test [2], 63.7% (active); in test [3] it was 60.7% (active); in test [4] it was 48.9% (active).

As to `O=C(N/N=C/c1ccc([N+](=O)[O-])s1)c1ccccc1Br`, the inhibition in test [1] is 40.1% (active); in test [2] it was 57.5% (active); in test [3], 65.3% (active); in test [4], 14%.

Turning to `CCc1ccccc1NC(=O)CSc1nc2n[nH]c(C)c2c(=N)n1-c1cccc(OC)c1`, the inhibition in test [1] is 16.7%; in test [2], 38.2%; in test [3] it was 19.4%; in test [4], -17.4%.

With `CCC(=O)N1CCN(c2ccc(Cl)cc2NC(=O)c2ccc([N+](=O)[O-])o2)CC1`, the inhibition was 22.8% in test [1], 64.7% (active) in test [2], 61.9% (active) in test [3] and 4.86% in test [4].

Turning to `Cn1c(CCNC(=O)c2cccs2)nnc1SCC(=O)N1CCN(c2ccccc2)CC1`, the inhibition in test [1] was 7.98%; in test [2] it was 29.8%; in test [3], 28.4%; in test [4] it was 0.01%.

On to `CCOc1ccc(NC(=O)COC(=O)c2ncc(Cl)c(Cl)c2Cl)cc1`, for which the inhibition in test [1] is 21.6%; in test [2] it was 38.4%; in test [3], 36.8%; in test [4] it was -18.7%.

For the molecule `CN(CC(=O)Nc1ccc(N2CCOCC2)cc1)CC(=O)Nc1ccc(N2CCOCC2)cc1`, the inhibition in test [1] is 4.02%; in test [2], 52.1% (active); in test [3], 54.2% (active); in test [4], -8.87%.

Consider `COc1cc(C(=O)Nc2sc3c(c2C#N)CCN(C(C)=O)C3)cc(OC)c1OC`, for which the inhibition in test [1] is 23.3%; in test [2] it was 66.3% (active); in test [3] it was 62.2% (active); in test [4] it was -16.2%.

With `COc1cc(NC(=O)CN2C(=O)NC(c3ccccc3)(c3ccccc3)C2=O)c(C)cc1[N+](=O)[O-]`, the inhibition was 24.1% in test [1], 46% (active) in test [2], 35.3% in test [3] and 9.47% in test [4].

`Cc1ccc(-n2nc(C)c(NC(=O)CCl)c2C)cc1`: the inhibition was 35.8% (active) in test [1], 47% (active) in test [2], 57.2% (active) in test [3] and -120% in test [4].

As for `CN(C)c1ccc(C(=O)OCC(=O)Nc2ccc(N3CCOCC3)cc2)cc1`, the inhibition in test [1] is -5.42%; in test [2] it was 62% (active); in test [3], 55.8% (active); in test [4], -6.21%.

Take `CCn1c2ccccc2c2cc(/C=N/n3c(C)nnc3C)ccc21`: the inhibition in test [1] is 27.4%; in test [2] it was 26.4%; in test [3] it was 38.5%; in test [4] it was -25%.

Regarding `Cc1cccc(NC(=O)COC(=O)CN2C(=O)c3ccccc3C2=O)c1C`, the inhibition in test [1] is 7.19%; in test [2] it was 51% (active); in test [3], 47.8% (active); in test [4], -15%.

In the case of `O=C(Nc1ccc(F)cc1)C(c1cc2ccccc2o1)N1CCN(c2cccc(C(F)(F)F)n2)CC1` (stereo not drawn), the inhibition in test [1] is 11%; in test [2], 24.9%; in test [3], 35.4%; in test [4] it was 16.1%.

Consider `CCOc1cc(S(=O)(=O)NCc2ccncc2)ccc1Cl`, for which the inhibition in test [1] is 21.4%; in test [2], 56.6% (active); in test [3], 57.9% (active); in test [4], 55.6% (active).

For the molecule `CCOC(=O)c1c(C)[nH]c(C(=O)COC(=O)/C=C/c2ccc3c(c2)OCO3)c1C`, the inhibition in test [1] was 13%; in test [2] it was 36.5%; in test [3], 43.6% (active); in test [4], 7.82%.

Take `O=C(Nc1ccccn1)c1ccc([N+](=O)[O-])o1`: the inhibition in test [1] is 14.3%; in test [2], 58.2% (active); in test [3] it was 59.1% (active); in test [4], -16.1%.

Turning to `CC1(C)Cc2ccccc2/C(=C/C(=O)c2ccccc2)N1`, the inhibition is 0.1% in test [1], 39% in test [2], 36.2% in test [3] and 15.6% in test [4].

Take `COc1cc(CNc2ccc(CNc3ncn[nH]3)cc2)ccc1OCC(=O)NC(C)(C)C`: the inhibition in test [1] was -5.1%; in test [2] it was 14.1%; in test [3], -3.26%; in test [4], 15.7%.

`Cc1sc2ncnc(NCCc3ccc(S(N)(=O)=O)cc3)c2c1C`: the inhibition in test [1] was 14.7%; in test [2], 53% (active); in test [3] it was 54.6% (active); in test [4], 50% (active).

Take `Cn1nnnc1Sc1ncnc2scc(-c3ccc(-c4ccccc4)cc3)c12`: the inhibition was 19.4% in test [1], 33.6% in test [2], 39.4% in test [3] and -20.2% in test [4].

With `CS(=O)(=O)N1CCN(c2ccccc2NC(=O)c2ccc([N+](=O)[O-])o2)CC1`, the inhibition was 11.6% in test [1], 57.4% (active) in test [2], 55.3% (active) in test [3] and -20.1% in test [4].

For the molecule `CCOc1ccc(S(=O)(=O)Nc2cc(OC)ccc2OC)cc1`, the inhibition in test [1] is 35.8% (active); in test [2], 54.4% (active); in test [3] it was 49.1% (active); in test [4] it was 22.6%.

With `COc1ccc(C(=O)Nc2ccc(S(=O)(=O)N3CCc4ccccc43)cc2)cc1`, the inhibition in test [1] is 29.2% (active); in test [2], 40.6%; in test [3], 44.5% (active); in test [4], 44.7% (active).

In the case of `Cc1cc2ncn(/N=C/c3ccc([N+](=O)[O-])o3)c2cc1C`, the inhibition in test [1] was 17.6%; in test [2], 69.1% (active); in test [3] it was 68.2% (active); in test [4] it was -19.6%.

For `COc1ccccc1Cc1c(-c2ccc(OC)c(OC)c2)nc2c3ccccc3ccn12`, the inhibition in test [1] was 8.86%; in test [2], 40.2%; in test [3], 32%; in test [4], -1.36%.

Consider `COc1cc(N)c2ncccc2c1Cl`, for which the inhibition was -0.07% in test [1], 17.4% in test [2], 11.9% in test [3] and 10.7% in test [4].
